Results reported in PubChem BioAssay (Tox21).
Inconclusive results are not listed. Active and inactive are the calls of the source. Unless noted, calls follow the shape of the dose curve; as a rule, active = well fitted curve in the direction sought with a large enough effect in the repeat runs; inconclusive = weak or mixed curves; inactive = no such curve, though single readings can be large; an effect the other way counts as inactive or inconclusive.

Columns and labels:
[1] = qHTS assay for small molecule agonists of the p53 signaling pathway (AID 651631; calls by dose curve; also: nearly all actives have a fitted effect of over 15% in size)
How it was run: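 HCT-116 cells carrying a stable p53 response element–beta-lactamase reporter were plated, rested 5 h at 37 °C, then exposed to compound in DMSO for 16 h at 37 °C; reporter activity was read as FRET substrate fluorescence after 2 h at room temperature.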

[2] = qHTS assay for small molecules that induce genotoxicity in human embryonic kidney cells expressing luciferase-tagged ATAD5 (AID 651632); also: nearly all actives have a fitted effect of over 15% in size
How it was run: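 Luminescence read-out: after 16 hr compound exposure at 37C, ATAD5-luciferase HEK293T cells received Amplite, 30 min RT, then CCD imaging. A rise in signal marks genotoxic stress.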

[3] = qHTS assay for small molecule agonists of the p53 signaling pathway - cell viability (AID 651633; calls by dose curve; also: nearly all actives have a fitted effect of over 30% in size)
How it was run: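 p53RE-bla cells, seeded at 4,000 per well and rested 5 h at 37 C/5% CO2, received compounds in DMSO for 16 h at 37 C. CellTiter-Glo was then added, and luminescence was read after 30 min at room temperature to gauge cytotoxicity.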

[4] = qHTS assay for small molecules that induce genotoxicity in human embryonic kidney cells expressing luciferase-tagged ATAD5 - cell viability (AID 651634; calls by dose curve; also: nearly all actives have a fitted effect of over 25% in size)
How it was run: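 HEK293T ATAD5-luc cells, 2,000/well; compound 15.5 hr, 37C/5% CO2; CellTiter-Fluor 30 min, 37C; fluorescence read.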

[5] = qHTS assay for small molecule disruptors of the mitochondrial membrane potential - cell viability (AID 720634; calls by dose curve;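 also: human HepG2 liver cancer cells; nearly all actives have a fitted effect of over 20% in size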)
How it was run: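 Luminescence from CellTiter-Glo (ATP content) gave viability in HepG2 cells, read in the same wells as the MMP dye assay after 1 hr compound exposure at 37 C.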

[6] = qHTS assay for small molecule disruptors of the mitochondrial membrane potential (AID 720635)
How it was run: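 HepG2 cells (2,000/well) attached overnight at 37C, then took compound for 1 hr at 37C, 5% CO2. Mito-MPS dye was added for 30 min; fluorescence was read at 490/535 nm (monomers) and 540/590 nm (aggregates).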

[7] = qHTS assay to test for compound auto fluorescence at 590 nm (red) in HepG2 cells (AID 720674)
How it was run: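 Intrinsic compound fluorescence in the red window (Ex/Em 540/590 nm) is measured in attached HepG2 cells exposed for 1 hr, DMSO vehicle as baseline, benchmarked to Rose Bengal sodium.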

[8] = qHTS assay to test for compound auto fluorescence at 535 nm (green) in HepG2 cells (AID 720675)
[9] = qHTS assay to test for compound auto fluorescence at 460 nm (blue) in HEK293 cells (AID 720678)
How it was run: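 Measured: blue fluorescence (Ex 405/Em 460 nm) of compound-treated HEK293 cells, incubated overnight at 37C with 5% CO2 and scaled to triamterene equivalents.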

[10] = qHTS assay to test for compound auto fluorescence at 590 nm (red) in HEK293 cells (AID 720679)
How it was run: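 Using HEK293 cells at 2,000 per well, the screen added 23 nL of each compound after cell attachment and incubated overnight (37C, 5% CO2). The plate reader then captured red-label fluorescence, Ex/Em 540/590nm.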

[11] = qHTS assay to test for compound auto fluorescence at 535 nm (green) in HEK293 cells (AID 720680)
[12] = qHTS assay to test for compound auto fluorescence at 460 nm (blue) in HEK293 cell free culture (AID 720681)
How it was run: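 Test compounds were pinned into cell-free culture medium (DMEM with 10% FBS) and fluorescence was read directly at Ex/Em 405/460 nm. Signals were expressed as fluorescence equivalents of triamterene, with DMSO vehicle as control.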

[13] = qHTS assay to test for compound auto fluorescence at 535 nm (green) in HEK293 cell free culture (AID 720682)
How it was run: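 Read-out: 485/535 nm fluorescence intensity, calibrated against fluorescein. Medium only (DMEM + 10% FBS, no cells); test compound or DMSO vehicle added by pintool before plate reading.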

[14] = qHTS assay to test for compound auto fluorescence at 590 nm (red) in HEK293 cell free culture (AID 720683)
How it was run: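 Tox21 10K library compounds were pinned into cell-free DMEM with 10% FBS and fluorescence was read at excitation 540 nm. Activity is expressed as Rose Bengal sodium equivalency.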

[15] = qHTS assay to test for compound auto fluorescence at 590 nm (red) in HepG2 cell free culture (AID 720684)
How it was run: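 Readout: intrinsic compound fluorescence at 590 nm emission after 540 nm excitation, scaled to Rose Bengal sodium. Matrix was cell-free MEM with 10% FBS; DMSO vehicle wells served as control.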

[16] = qHTS assay to test for compound auto fluorescence at 460 nm (blue) in HepG2 cell free culture (AID 720685)
How it was run: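 Cell-free plates of MEM plus 10% FBS received 23 nL compound or DMSO vehicle; blue-channel (405/460 nm) intensity scored against triamterene as reference fluorophore.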

[17] = qHTS assay to test for compound auto fluorescence at 535 nm (green) in HepG2 cell free culture (AID 720686)
[18] = qHTS assay to test for compound auto fluorescence at 460 nm (blue) in HepG2 cells (AID 720687)
How it was run: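 Cells (2,000/well in MEM with 10% FBS) attached overnight at 37 C, then were exposed to compound or DMSO for 1 hr at 37 C, 5% CO2. Fluorescence read at Ex/Em 405/460 nm, expressed as triamterene-equivalent signal.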

[19] = molecular target: Glucocorticoid receptor (Homo sapiens) (UniProt P04150); assay: qHTS assay to identify small molecule agonists of the glucocorticoid receptor (GR) signaling pathway (AID 720691; active = well fitted activation curve with a large enough effect in the signal ratio in the repeat runs, not every such curve was filed as active; the % refers to the signal ratio); settings: GR-bla HeLa, beta-lactamase reporter ratio, 18 h; activation: at 62.4 µM (top of the series)
Sequence of Glucocorticoid receptor (Homo sapiens) (P04150 whole entry, looked up): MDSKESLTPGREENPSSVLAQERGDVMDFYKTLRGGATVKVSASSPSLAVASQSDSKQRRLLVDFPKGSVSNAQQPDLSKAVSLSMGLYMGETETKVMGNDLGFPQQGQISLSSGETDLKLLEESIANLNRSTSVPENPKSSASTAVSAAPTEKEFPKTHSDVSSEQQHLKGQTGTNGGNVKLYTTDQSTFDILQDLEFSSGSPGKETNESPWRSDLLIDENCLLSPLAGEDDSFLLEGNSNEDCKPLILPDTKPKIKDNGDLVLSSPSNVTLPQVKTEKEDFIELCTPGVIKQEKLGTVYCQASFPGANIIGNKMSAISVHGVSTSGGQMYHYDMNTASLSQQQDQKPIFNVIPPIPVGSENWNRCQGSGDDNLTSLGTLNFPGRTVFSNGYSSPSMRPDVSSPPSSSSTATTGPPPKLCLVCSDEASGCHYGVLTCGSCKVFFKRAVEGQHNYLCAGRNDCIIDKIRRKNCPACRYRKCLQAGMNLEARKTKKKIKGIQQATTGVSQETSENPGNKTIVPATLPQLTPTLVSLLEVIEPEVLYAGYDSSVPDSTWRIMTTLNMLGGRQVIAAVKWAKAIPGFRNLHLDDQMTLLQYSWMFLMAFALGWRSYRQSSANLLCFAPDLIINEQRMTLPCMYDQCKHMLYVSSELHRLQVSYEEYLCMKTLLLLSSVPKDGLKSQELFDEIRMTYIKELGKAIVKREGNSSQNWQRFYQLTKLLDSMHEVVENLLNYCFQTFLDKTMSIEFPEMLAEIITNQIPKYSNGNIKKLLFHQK
How it was run: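 HeLa GR-bla reporter line; cells pre-incubated 4 h, compound in DMSO 18 h at 37 C; LiveBLAzer B/G FRET substrate 2 h RT; fluorescence intensity read-out.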

[20] = molecular target: Glucocorticoid receptor (Homo sapiens) (UniProt P04150); assay: qHTS assay to identify small molecule antagonists of the glucocorticoid receptor (GR) signaling pathway (AID 720692; active = well fitted inhibition curve with a large enough effect in the signal ratio in the repeat runs, not every such curve was filed as active; the % refers to the signal ratio)
How it was run: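 Read-out: beta-lactamase FRET substrate fluorescence, 2 h at room temperature, in HeLa cells stably carrying a GRE-driven bla reporter. Compounds were co-incubated with 5 nM dexamethasone agonist (final) for 18 h at 37 C.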

Measured: Potency

CC(C)(O/N=C(\C(=O)N[C@@H]1C(=O)N2C(C(=O)[O-])=C(C[n+]3ccccc3)CS[C@H]12)c1csc(N)n1)C(=O)O
not listed: [20]
inactive: all other assays above

Cc1ccc(C(C)(C)c2ccc(C)cc2)cc1
inactive: all assays above

CO/N=C(\C(=O)N[C@@H]1C(=O)N2C(C(=O)O)=C(CSc3nc(C)c(CC(=O)O)s3)CS[C@H]12)c1csc(N)n1
not listed: [20]
inactive: all other assays above

C[S+](C)CCC(N)C(=O)O (configuration not stated)
inactive: all assays above

O=C(O)c1ccc(NC2OC[C@@H](O)[C@H](O)[C@H]2O)cc1 (some centres not stated)
not listed: [20]
inactive: all other assays above

NCCO/C=C/[C@H](N)C(=O)O
inactive: all assays above
